{"source": "PubChem BioAssay (EPA / NIEHS)", "note": "Activity calls are given as the source filed them. How the source made its calls: active means hit-call score of the fitted dose curve at least 0.9, where 1 is the maximum; inconclusive means response in the unintended direction; inactive means score below 0.9."}
{"system": "rat CYP3A1, gene 25642", "assay": "NVS_ADME_rCYP3A1: NovaScreen (NVS) CYP450-related Enzyme Activity (ADME) Assay for rat CYP3A1 (AID 2283126)", "procedure": "NVS_ADME_rCYP3A1 is a biochemical, single-readout assay that uses extracted gene-proteins in a cell-free assay. Measurements were taken 0.5 hour after chemical dosing in a 96-well plate.NVS_ADME_rCYP3A1 is one of one assay component(s) measured or calculated from the NVS_ADME_rCYP3A1 assay. It is designed to make measurements of enzyme activity, a form of enzyme reporter, as detected with fluorescence intensity signals by Fluorescence technology.Data from the assay component NVS_ADME_rCYP3A1 was analyzed into 1 assay endpoint. This assay endpoint, NVS_ADME_rCYP3A1, was analyzed in the positive analysis fitting direction relative to Acetonitrile as the negative control and baseline of activity. Using a type of enzyme reporter, loss-of-signal activity can be used to understand changes in the enzymatic activity as they relate to the gene Cyp3a23/3a1. Furthermore, this assay endpoint can be referred to as a primary readout, because this assay has produced multiple assay endpoints where this one serves a enzymatic activity function. To generalize the intended target to other relatable targets, this assay endpoint is annotated to the cyp intended target family, where the subfamily is xenobiotic metabolism.\nBinding assays used specific radioligands (tritiated, iodinated) with non-radioactive competitive displacement ligands in agonist or antagonist protocols (as indicated) and various reference compounds and inhibitors to titrate specific binding to receptors and transporters. Most enzyme assays (CYPs, kinases, phosphatases, proteases, HDACs) used recombinant protein and specific substrates (fluorescence mostly, some colorimetric and radioactive) and inhibitors, followed by a biochemical separation of substrate and product. All assays for the biochemical HTS were initially run in duplicate at a single concentration (10 uM for CYP450 assays and 25 uM for all others). Assay-chemical combinations meeting a pre-defined threshold (e.g., 30% inhibition and other criteria defined below) were then run in singleton concentration-response format with maximum concentration of 20 uM for CYPs and 50 uM for all others. Each assay was run with positive and negative controls, and concurrent controls on every plate. The follow-up (secondary) screen tested active chemical-pairs in concentration series, as well as a few additional assays not tested in the primary screen, some selected negative inactives, and several cases re-run in the concentration series for confirmatory purposes."}
{"smiles": "CCOC(=O)NCCOc1ccc(Oc2ccccc2)cc1", "AC50": "5.62 µM (active)"}
{"smiles": "C=CCOC(Cn1ccnc1)c1ccc(Cl)cc1Cl", "note": "(stereo not drawn)", "AC50": "0.729 µM (active)"}
{"smiles": "S=C(S)NCCNC(=S)S.[Mn+2].[S-]C([S-])=NCCN=C([S-])[S-].[Zn+2]", "AC50": "10 µM (active)"}
{"smiles": "CCCCC(CC)CN1C(=O)C2C3C=CC(C3)C2C1=O", "note": "(stereo not drawn)", "AC50": "6.63 µM (active)"}
{"smiles": "CC(C)(C)[C@@H](O)[C@@H](Cc1ccc(Cl)cc1)n1cncn1", "AC50": "3.44 µM (active)"}
{"smiles": "CCCCOCCOCCOCc1cc2c(cc1CCC)OCO2", "AC50": "5.03 µM (active)"}
{"smiles": "CN(C)C(=O)Nc1ccc(Cl)c(Cl)c1", "AC50": "5.82 µM (active)"}
{"smiles": "CCN(Cc1c(F)cccc1Cl)c1c([N+](=O)[O-])cc(C(F)(F)F)cc1[N+](=O)[O-]", "AC50": "6.19 µM (active)"}
{"smiles": "S=C([S-])NCCNC(=S)[S-].[Mn+2]", "AC50": "7.1 µM (active)"}
{"smiles": "CC(C)(c1ccc(O)cc1)c1ccc(O)cc1", "AC50": "9.88 µM (active)"}
{"smiles": "N#CSCSc1nc2ccccc2s1", "AC50": "10.1 µM (active)"}
{"smiles": "CSC(=O)c1cccc2nnsc12", "AC50": "4.28 µM (active)"}
{"smiles": "Oc1ccc(C(c2ccc(O)cc2)C(Cl)(Cl)Cl)cc1", "AC50": "2.7 µM (active)"}
